NPC1 prom act – qHTS Assay for NPC1 Promoter Activators; Potency, µM (titrated, usually from 9.22 µM), most hits filed as activators; Huh7 NPC1 promoter luciferase reporter, 24 h; 2.4% of 320,000 active; also: nearly all actives have a fitted effect of over 60% in size
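Cells: Huh7 expressing luciferase under the NPC1 promoter, 1500/well. Seeded 2 h, compound added, incubated 24 h at 37 °C. Luciferase reagent, 10 min ambient, then luminescence.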
Rab9 promoter act – qHTS Assay for Rab9 Promoter Activators. Huh7 Rab9 promoter-luciferase reporter, luminescence, 24 h. Potency, µM (doses to about 9.22 µM), hits mostly activators. 2.8% of 320,000 active; also: nearly all actives have a fitted effect of over 60% in size
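Using Huh7 cells stably transfected with Rab9 promoter–luciferase, compounds were incubated 24 h at 37 °C, 5% CO2; luciferase luminescence was read 10 min after reagent addition.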
FLuc counter – qHTS profiling assay for firefly luciferase inhibitor/activator using purifed enzyme and Km concentrations of substrates (counterscreen for miR-21 project); purified FLuc, Km substrates, luminescence inhibition; Potency, µM (doses to about 57.5 µM), actives largely listed as inhibitors; 6.9% of 360,000 active; also: nearly all actives have a fitted effect of over 55% in size
Target sequence (P08659 whole entry, looked up): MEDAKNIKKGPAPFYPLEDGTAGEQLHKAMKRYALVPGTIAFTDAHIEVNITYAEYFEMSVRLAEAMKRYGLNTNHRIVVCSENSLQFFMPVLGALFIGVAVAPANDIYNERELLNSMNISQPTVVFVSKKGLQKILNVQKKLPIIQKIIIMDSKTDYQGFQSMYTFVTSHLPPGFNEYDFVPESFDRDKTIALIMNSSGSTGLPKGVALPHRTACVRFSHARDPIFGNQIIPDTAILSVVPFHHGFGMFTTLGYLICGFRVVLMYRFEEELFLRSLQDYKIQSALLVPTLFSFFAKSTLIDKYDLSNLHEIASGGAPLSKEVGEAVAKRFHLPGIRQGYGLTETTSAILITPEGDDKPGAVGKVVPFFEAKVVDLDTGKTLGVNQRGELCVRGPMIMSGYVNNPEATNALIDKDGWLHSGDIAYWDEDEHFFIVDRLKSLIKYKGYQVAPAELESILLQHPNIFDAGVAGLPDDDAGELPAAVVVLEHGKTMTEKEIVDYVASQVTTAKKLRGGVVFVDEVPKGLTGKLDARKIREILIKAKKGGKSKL
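Biochemical qHTS of compounds, final roughly 60 µM downward over six points, against 10 nM purified firefly luciferase using Km concentrations of substrates (10 uM D-luciferin, 10 uM ATP) in Tris acetate pH 7.5 buffer; luminescence output.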
ELG1 repair inh – qHTS screen for small molecules that inhibit ELG1-dependent DNA repair in human embryonic kidney (HEK293T) cells expressing luciferase-tagged ELG1; HEK293T ELG1-luciferase reporter, luminescence, 16 h; DNA damage induced by 5-fluorouridine; Potency, µM (doses to about 46.1 µM), usual class: inhibitors; 2.3% of 330,000 active; also: nearly all actives have a fitted effect of over 55% in size
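Cells (2,000 per well) received 5-fluorouridine plus test compound or DMSO and were incubated 16 hr at 37 °C, 5% CO2. Luciferase activity was read by luminescence 30 min after ONE-Glo addition; signal suppression marked inhibition of damage-induced ELG1 function.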
ELG1 genotox – qHTS screen for small molecules that induce genotoxicity in human embryonic kidney (HEK293T) cells expressing luciferase-tagged ELG1. HEK293T ELG1-luciferase reporter, luminescence, 16 h. Potency, µM (series often up to 46 µM), most hits filed as activators. 1.3% of 330,000 active. AID 504466, 2011; also: nearly all actives have a fitted effect of over 60% in size
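After overnight (16 hr) compound treatment at 37 °C, ELG1-luciferase HEK293T cells were lysed with ONE-Glo; luminescence quantified 30 min later at room temperature.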
SMN2 splice enh – qHTS Assay for Enhancers of SMN2 Splice Variant Expression | HEK293 SMN2-luciferase splicing reporter, luminescence, 30-36 h | Potency, µM (titrated, usually from 46.1 µM), usual class: activators | 2.8% of 210,000 active; also: nearly all actives have a fitted effect of over 55% in size
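HEK293 cells carry an SMN2 […]–luciferase reporter in which exon 7 inclusion puts luciferase in frame. Cells were plated 10-12 h before compound addition, then incubated 30-36 h at 37C. ONE-Glo luminescence was read; sodium butyrate at 4.5 mM final served as control.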
Hits are given with their value; i = inactive; ? = inconclusive; nt = not tested or not shown; [ ] = remark or other dose. Only some compounds are listed: those with a hit (about 9.3% of all), similar ones and a draw of the others. Calls follow the shape of the dose curve; as a rule, active = well fitted curve in the direction sought with a large enough effect; inconclusive = small, poorly fitted or top-dose-only effect, or another doubt; inactive = no such curve, though single readings can be large; an effect the other way counts as inactive or inconclusive.

SMILES	NPC1 prom act	Rab9 promoter act	FLuc counter	ELG1 repair inh	ELG1 genotox	SMN2 splice enh
COCCN(C(=O)CSc1n[nH]c(-c2ccccc2)n1)c1c(N)n(Cc2ccccc2)c(=O)[nH]c1=O	i	i	i	i	i	nt
CCCc1noc(-c2ccc(NCc3ccccc3OC)c([N+](=O)[O-])c2)n1	nt	nt	i	nt	nt	nt
Cc1ccccc1NC(=O)c1csc2c1CCCC2	?	i	19µM	?	26µM	?
CN(C(=O)CSc1nc(N)c2c3c(sc2n1)CSC(C)(C)C3)c1ccccc1	i	i	?	21µM	i	i
Fc1cccc(-c2nnn3c2nc(Cl)c2ccccc23)c1	i	i	1.7µM	?	i	i
COC(=O)c1sc(N)c(C(=O)OC)c1COC(=O)CNS(=O)(=O)c1ccc(C)c(C)c1	i	i	i	?	i	i[1.84 µM]
Cc1ccc2nc(NC(=O)COC(=O)c3ccncc3)sc2c1	?	?	8.49µM	?	?	?
CC(=O)c1cccc(S(=O)(=O)NCC2CCCCC2)c1	0.0005µM	?	i	i	i	?
COc1ccc(-n2nc(C(=O)NCC(=O)N3CCN(c4ccccc4F)CC3)c3ccccc3c2=O)cc1	?	?	0.338µM	?	i	nt
Cc1cc(Oc2ncccc2[N+](=O)[O-])c2cc(Cl)ccc2n1	i	i	i	i	i	nt
N#Cc1ccccc1OCC(=O)NNC(=O)CNC(=O)c1ccc(Br)o1	nt	nt	nt	i	i	nt
CC1CCN(C(=O)CN2C(=O)c3ccccc3S2(=O)=O)CC1	3.55µM	2.51µM	i	?	?	i
Cc1cccc(-c2nnc(NC(=O)c3cccs3)s2)c1	i	i	7.57µM	?	i	?
NC(=O)c1ccccc1NC(=O)COc1ccc(Cl)cc1	3.2µM	?	17µM	?	?	nt
O=C(Nc1ccn(Cc2ccccc2)n1)c1ccc2c(c1)OCO2	?	2.8µM	5.4µM	?	i	?
Cc1cccc(-n2nnc(C(=O)Nc3ccc(F)cc3)c2N)c1	1.6µM	2.8µM	6µM	?	i	10µM
CCCC[C@@H]1C[C@H]1C(NC(=O)Cc1ccccc1)c1ccc(Cl)cc1 (some centres not stated)	nt	nt	nt	nt	nt	i
O=C(NCCc1cn2ccccc2n1)c1cc(COc2ccc3ncccc3c2)on1	i	i	?	8.2µM	i	nt
CN(C)c1ccc(/C=C2\CCCc3c2nc2ccccc2c3C(=O)O)cc1	2.5µM	0.89µM	4.3µM	?	12µM	nt
COc1ccc(OCc2cc(C(=O)NCCc3ccccc3)no2)c(Cl)c1	i	i	?	i	i	nt
COc1ccc(NS(=O)(=O)c2ccc(-c3coc(C)n3)cc2)cc1OC	i	i	i	0.41µM	i	nt
COc1ccc(CCNC(=O)C(=O)NCC2OCCN2C(=O)c2ccc(Cl)cc2)cc1 (configuration not stated)	i	i	i	i	i	nt
CCCCOc1ccc(C2=CSC3=NCCN23)cc1[N+](=O)[O-]	i	i	i	i	i	nt
COc1ccc(CNC(=O)Cn2c(=O)c3cccn3c3ccccc32)cc1	nt	nt	i	nt	nt	nt
CC(=O)c1ccc(NC2=C(N3CCOCC3)C(=O)c3ccccc3C2=O)cc1	i	i	?	?	i	i
SMILES	NPC1 prom act	Rab9 promoter act	FLuc counter	ELG1 repair inh	ELG1 genotox	SMN2 splice enh
NC(N)=N/N=C/c1ccccc1OC(F)F	i	i	i	i	i	i
S=c1nc(-c2ccc(Cl)cc2)[nH][nH]1	i	i	i	i	i	nt
O=C(COC(=O)c1cccc(S(=O)(=O)NCc2ccccc2)c1)NCC1CCCO1 (configuration not stated)	i	i	i	i	i	i
COc1ccc(OCC(=O)Nc2ccc(NC(=O)c3ccco3)cc2)cc1	i	i	i	?	?	28µM
CCC(=O)N/N=C/c1ccc(-c2ccc(Cl)cc2)o1	i	i	15µM	i	i	nt
CCOc1ccccc1NC(=O)CCSc1nc2n[nH]c(C)c2c(=N)n1-c1ccccc1Cl	i	i	i	3.2µM	i	i
CCC(=O)N1CCCc2cc(S(=O)(=O)CCC(=O)Nc3ccccc3C)ccc21	i	i	i	i	i	nt
O=C(Nc1ccc([N+](=O)[O-])cn1)c1cc(-c2cccc(Cl)c2)nc2ccccc12	i	i	i	i	i	i
O=C(Nc1ccncc1)c1cc(-c2cccc(Br)c2)nc2ccccc12	i	i	i	?	i	nt
O=C(CCNS(=O)(=O)c1ccccc1C(F)(F)F)NCCCN1CCOCC1	nt	nt	nt	i	i	nt
COc1ccc(-n2c(C)cc(C(=O)NC3CCCCC3)c2C)cc1	?	3.55µM	13.5µM	?	i	?
Cc1cc(C)c(C)c(S(=O)(=O)N[C@@H](C)C(=O)OCC(=O)NC2CCCC(C)C2C)c1C (some centres not stated)	nt	nt	nt	?	i	nt
CC(C)(C)S(=O)(=O)/C(C#N)=N/Nc1ccc(C#N)cc1	i	i	?	18µM	i	i
c1ccc2sc(NN=C3CCCCCC3)nc2c1	0.35µM	0.22µM	0.34µM	?	0.46µM	4.5µM
CN(C)c1ccc(NC(=O)c2ccc([N+](=O)[O-])cc2Cl)cc1	2.51µM	3.16µM	4.26µM	?	?	10µM
CCOc1ccc(S(=O)(=O)Nc2cccc(-c3ccc(N4CCCCCC4)nn3)c2)cc1	i	i	8.49µM	?	?	nt
CC(=O)Nc1ccc(-c2csc(NNC(=O)c3ccc(C)cc3)n2)cc1	i	i	i	i	i	i
